Among all 63,000 compounds or so, about 1,100 (1.7%) were called active. Only a selection was taken, and actives are over-represented in it overall. Results with a measured potency or affinity are listed apart. A number with no mark means an inactive call.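 How the source made its calls: active means compounds whose percent cytotoxicity in the single-dose primary screen, scaled between solvent and toxic-drug controls, exceeds 50; inactive means the rest.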
experiment: viability loss of HPDE-C7K cells – cell-based, fluorescence, HTS, primary screen (AID 431); settings: HPDE-C7K KRASV12 cells, Alamar Blue viability, 48 h; at 10 µM; stronger effect = higher value;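 further: 0% = DMSO solvent wells and 100% = doxorubicin-treated wells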

Compound	cytotoxicity
Cc1c(N=C2SCC(=O)N2c2c(C)n(C)n(-c3ccccc3)c2=O)c(=O)n(-c2ccccc2)n1C	15.2%
O=C(C1CCN(S(=O)(=O)c2cccc3cccnc23)CC1)N1CCCC1	3.6%
CC(C)(C)OC(=O)N1CCC(c2c(C(=O)O)cnn2-c2ccccc2Cl)CC1	1%
CCN(CC)CCN1C(=O)C(O)=C(C(=O)c2sc(C)nc2C)C1c1cccnc1 (stereo unspecified)	-8.8%
O=C(c1ccc(Cn2cc(Cl)cn2)o1)N1CCN(Cc2ccc3c(c2)OCO3)CC1	12%
Cn1nc(CC(=O)Nc2cccc3ncccc23)c2ccccc2c1=O	-4.3%
O=C(Nc1ccc2oc(-c3ccccc3F)nc2c1)c1cncc(Br)c1	14.2%
Cc1cc2c(c(=O)n1CCN(C)C)C(c1ccncc1)C(C#N)=C(N)O2 (stereo unspecified)	20.9%
CCOC(=O)N1CCC(NC(=O)c2cc(C(=O)Nc3ccc(OCC)cc3)ccc2CO)CC1	1.5%
O=C(Nc1ccccc1)c1ccc(S(=O)(=O)NCc2ccco2)cc1	-6.4%
CCN1CCc2c(C#N)c(N3CCOCC3)nc(NCc3ccccc3)c2C1	-1.3%
CCOC(=O)CCc1c(C)n(CC)c2ncnn2c1=O	2.5%
CCOC(=O)CSC1=C(C#N)C(c2ccc(C)o2)CC(=O)N1 (stereo unspecified)	67.9% (active)
CCn1c(SCC(=O)NCc2ccco2)nc2c1c(=O)n(C)c(=O)n2C	-20.9%
COc1cccc(-n2nnnc2SCC(=O)c2cc(OC)ccc2OC)c1	-8.2%
Cc1ccc(Nc2nc(N3CCOCC3)nc(N3CCOCC3)n2)cc1	10.2%
N#CC1=C(SCC(=O)c2ccccc2)NC2=C(C(=O)CCC2)C1c1ccco1 (stereo unspecified)	41.2%
Cc1ccccc1-c1nc(CS(=O)(=O)CC(=O)NCc2ccc3c(c2)OCO3)c(C)o1	14.4%
Cc1ccccc1N1CCN(C(=O)C2CCCCC2)CC1	-1%
CCOc1ccc(C(=O)COC(=O)CC)cc1	-1.3%
Cc1cc(C(=O)CSc2nc3ccccc3n2CCC#N)c(C)n1Cc1cccs1	-13.5%

Compound	cytotoxicity
CCCCC(c1nnnn1CC1CCCO1)N1CCN(c2cc(Cl)ccc2C)CC1 (stereo unspecified)	36.2%
O=C(Nc1ccccc1Cl)c1c(F)c(F)c(F)c(F)c1F	0.3%
CC1CC(C)CN(S(=O)(=O)c2ccc3c(c2)oc(=O)n3CC(=O)N2CCOCC2)C1 (stereo unspecified)	2.5%
CSc1nc(SCC(=O)NCc2ccco2)c2c3c(sc2n1)CN(C)CC3	4.2%
CCOC(=O)Cn1nc(-c2ccc(Cl)cc2)cc1N	0.5%
COc1ccccc1OCC(O)Cn1c(Br)nc2c1c(=O)[nH]c(=O)n2C (stereo unspecified)	-3.5%
CCNc1nc(NC(C)C)nc(N(C#N)CCOc2ccc(Cl)cc2Cl)n1	109% (active)
CCOC(=O)C1=C(C)NC(=O)NC1c1cn(-c2ccccc2)nc1-c1cccs1 (stereo unspecified)	23.8%
COc1ccc(-c2cc(C(=O)Nc3ccccc3SC)no2)cc1OC	1.4%
COC(=O)C(C(=O)OC)=C(/C=C/N(C)C)N(C)C	0.2%
Cc1cc(Nc2ccc(Br)cc2F)n2nc(C)nc2n1	3.9%
O=c1oc(-c2cccs2)nc2sc3c(c12)CCCCC3	43.5%
O=C(CSc1nnc(Cc2ccccc2)o1)Nc1ccc(Br)cn1	-11.2%
O=C(COc1ccc(Cl)cc1Cl)NCCCn1ccnc1	1.3%
CCC(c1nnnn1C1CCCCC1)N1CCN(C2CCCC2)CC1 (stereo unspecified)	3.5%
COc1cc(NS(=O)(=O)c2cc(C)ccc2OC)c(OC)cc1Cl	4%
COC(=O)C1=C(C)NC(C)=C(C(=O)OC)C1c1ccc(OC(=O)c2ccco2)cc1	11%
Cc1[nH]c(-c2ccco2)nc1C(=O)O	1.6%
Cn1nc(-c2ccc(Cl)cc2)c2cc(C(=O)NCCCN3CCCC3)sc21	54.3% (active)
COc1ccc(C(=O)Oc2ccc3c(c2)OCO3)cc1OC	-16.2%
CC(C)CCNc1ncnc2c1nnn2Cc1ccccc1Cl	-8.2%

Compound	cytotoxicity
Cc1ccc(NC(=O)c2nnn(-c3cc(C)cc(C)c3)c2N)cc1	51.9% (active)
CC(C)(C)c1ccc(OCC(=O)NCc2ccco2)c(Br)c1	84.5% (active)
N#Cc1cc(C(=O)c2cc(Br)ccc2O)cn(C2CC2)c1=O	10.6%
c1ccc(C2=Nn3c(nnc3-c3n[nH]c4c3CCC4)SC2)cc1	10.4%
COc1cc(-c2nnc(-c3ccc(S(=O)(=O)c4ccccc4)cc3)o2)cc(OC)c1OC	-1.1%
CCOc1ccccc1N1CCN(c2nc3ccccc3nc2C(C#N)C(=O)OC)CC1 (stereo unspecified)	50.6% (active)
Cc1ccccc1CS(=O)(=O)CCC(=O)N1CCN(c2ccc(N3CCOCC3)nn2)CC1	3.2%
CCOC(=O)c1oc2c(C)c(O)ccc2c(=O)c1-c1nncn1-c1ccccc1	-6.3%
Cn1c(SCC(=O)NCc2cccs2)nnc1-c1cccs1	-2.7%
COc1ccccc1-c1nnc2n1N=C(c1ccc(O)c(O)c1)CS2	54.8% (active)
COC(=O)COc1ccc(NC(=O)C2CCCO2)cc1 (stereo unspecified)	-3%
CCOc1ccc(S(=O)(=O)Nc2cc(OC)ccc2OC)cc1	75.9% (active)
COc1cc(C2CC(=O)c3cnc(NC(=O)COc4ccccc4)nc3C2)cc(OC)c1OC (stereo unspecified)	-19.4%
CCC(=O)Nc1ccc2c(c1)ncn2-c1ccccc1OC	-32.9%
C=CCOC(=O)C1=C(C)NC(SCC(=O)N(CC)CC)=C(C#N)C1c1ccco1 (stereo unspecified)	-4.1%
CSc1nsc(SC)c1NC(=O)OCCc1ccccn1	-3.5%
Oc1ccc(Nc2nc(-c3ccc(O)cc3)cs2)cc1	84.1% (active)
O=C1CC(O)(C(F)F)Oc2ccc3ccccc3c21 (stereo unspecified)	-1.2%
Cc1ccc(C2c3c(oc4cc(C)c(C)cc4c3=O)C(=O)N2CCCN2CCOCC2)cc1 (stereo unspecified)	-5.4%
